Experimental data published in PubChem BioAssay AID1159580 (chemical genetic matrix, 2015).
Several values for one entry are separate records, joined by “and”; a condition that tells them apart may be missing. Equal entries are not always repeated. In all, about 5,500 compounds went through this assay and about 2,000 (36%) were called active. Inconclusive results (about 18%) are left out. Cut-off read from the data, not from the text of the source: active = normalized growth mostly below about 0.91 (no sharp cut-off); inconclusive = no clear call, values can overlap the other calls; inactive = mostly above about 0.92. This is one part of the list.

Test: chemical genetic growth profiling, strain panel (AID 1159580);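 note: tested at 20 µM; growth read once vehicle control cultures reached saturation at 30 °C; 1 = growth at the plate median or of vehicle wells; lower values mean less growth of the strain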
Details: S. cerevisiae deletion strains, growth OD

Measured: normalized growth

Nc1c2c(nc3ccccc13)CCCC2O (stereo not drawn)
inactive: locus YAL021C, strain ccr4, active compounds read low 1.01 | locus YAL026C, strain drs2, active compounds read low 1.01 | locus YAL030W, strain snc1, active compounds read low 1.01 | locus YAL040C, strain CLN3, active compounds read low 1.05 | locus YBL061C, strain skt5, active compounds read low 1.01 | locus YBR009C, strain hhf1, active compounds read low 1 | locus YBR021W, strain FUR4, active compounds read low 0.94 | locus YBR023C, strain chs3, active compounds read low 1.01 | locus YBR171W, strain sec66, active compounds read low 1 | locus YBR229C, strain ROT2, active compounds read low 1.01 | locus YBR231C, strain swc5, active compounds read low 0.998 | locus YBR279W, strain paf1, active compounds read low 1.02 | locus YCL011C, strain gbp2, active compounds read low 1.01 | locus YCL016C, strain dcc1, active compounds read low 1 | locus YCL029C, strain bik1, active compounds read low 0.974 | locus YCL061C, strain MRC1 (second series), active compounds read low 1.01 | locus YCL061C, strain MRC1, active compounds read low 1.03 | locus YCL069W, strain vba3, active compounds read low 1.01 | locus YCR088W, strain abp1, active compounds read low 1 | locus YDL005C, strain med2, active compounds read low 1 | locus YDL035C, strain GPR1, active compounds read low 0.994 | locus YDL040C, strain nat1, active compounds read low 1.01 | locus YDL074C, strain BRE1, active compounds read low 1.04 | locus YDL101C, strain DUN1, active compounds read low 1.01 | locus YDL134C, strain PPH21, active compounds read low 1.01 | locus YDL185W, strain tfp1, active compounds read low 0.964 | locus YDL192W, strain arf1, active compounds read low 0.987 | locus YDR001C, strain nth1, active compounds read low 1.01 | locus YDR069C, strain doa4, active compounds read low 1 | locus YDR101C, strain arx1, active compounds read low 0.995 | locus YDR137W, strain rgp1, active compounds read low 1.01 | locus YDR159W, strain sac3, active compounds read low 0.997 | locus YDR162C, strain NBP2, active compounds read low 0.985 | locus YDR195W, strain ref2 0.917 | locus YDR297W, strain sur2, active compounds read low 1.01 | locus YDR318W, strain mcm21, active compounds read low 0.982 | locus YDR334W, strain swr1, active compounds read low 1.01 | locus YDR335W, strain msn5, active compounds read low 1.01 | locus YDR363W, strain ESC2, active compounds read low 1 | locus YDR388W, active compounds read low 0.985 | locus YDR392W, strain spt3, active compounds read low 0.902 | locus YDR502C, strain sam2, active compounds read low 0.998 | locus YEL003W, strain gim4, active compounds read low 1.01 | locus YEL037C, strain rad23, active compounds read low 1.01 | locus YEL061C, strain CIN8 (second series), active compounds read low 1.01 | locus YEL061C, strain CIN8, active compounds read low 1.03 | locus YER002W, strain NOP16, active compounds read low 1.01 | locus YER015W, strain faa2, active compounds read low 1 | locus YER016W, strain bim1, active compounds read low 0.991 | locus YER110C, active compounds read low 0.981 | locus YER111C, strain swi4, active compounds read low 1 | locus YER155C, strain BEM2 (second series), active compounds read low 1 | locus YER155C, strain BEM2, active compounds read low 0.994 | locus YER167W, strain BCK2, active compounds read low 1 | locus YFR010W, strain ubp6, active compounds read low 1 | locus YGL078C, strain dbp3, active compounds read low 0.992 | locus YGL086W, strain mad1, active compounds read low 1.01 | locus YGL167C, strain pmr1, active compounds read low 1 | locus YGL173C, strain kem1, active compounds read low 1.01 | locus YGL227W, strain vid30, active compounds read low 0.995 | locus YGL240W, strain doc1, active compounds read low 0.987 | locus YGL248W, strain PDE1, active compounds read low 1.02 | locus YGL253W, strain hxk2, active compounds read low 1 | locus YGR078C, strain PAC10, active compounds read low 1.03 | locus YGR135W, strain pre9, active compounds read low 0.979 | locus YGR229C, strain SMI1, active compounds read low 1.02 | locus YGR252W, strain gcn5, active compounds read low 0.998 | locus YHR013C, strain ard1, active compounds read low 0.945 | locus YHR027C, strain rpn1, active compounds read low 1.01 | locus YHR030C, strain SLT2, active compounds read low 0.993 and 0.981 | locus YHR079C, strain IRE1 (second series), active compounds read low 0.976 | locus YHR079C, strain IRE1, active compounds read low 0.983 | locus YHR094C, strain hxt1, active compounds read low 0.992 | locus YHR129C, strain ARP1, active compounds read low 1 | locus YHR142W, strain chs7, active compounds read low 1.03 | locus YHR200W, strain rpn10, active compounds read low 0.973 | locus YIL066C, strain RNR3, active compounds read low 1.02 | locus YIL073C, strain SPO22, active compounds read low 0.912 | locus YIL125W, strain kgd1, active compounds read low 0.996 | locus YIR030C, strain dcg1, active compounds read low 0.979 | locus YJL092W, strain hpr5, active compounds read low 1.03 | locus YJL095W, strain BCK1 (second series), active compounds read low 1.01 | locus YJL095W, strain BCK1, active compounds read low 1.05 and 0.988 | locus YJL115W, strain asf1, active compounds read low 1 | locus YJL129C, strain trk1, active compounds read low 1.05 | locus YJL134W, strain LCB3, active compounds read low 0.996 | locus YJL154C, strain vps35, active compounds read low 1.01 | locus YJL164C, strain tpk1, active compounds read low 1.02 | locus YJL166W, strain qcr8, active compounds read low 1.01 | locus YJL168C, strain set2, active compounds read low 0.991 | locus YJL187C, strain SWE1 (second series), active compounds read low 1.03 | locus YJL187C, strain SWE1, active compounds read low 1.02 | locus YJR043C, strain POL32, active compounds read low 1.02
